Laboratory results taken from ChEMBL document CHEMBL1157539, “Thousands of chemical starting points for antimalarial lead identification” (Nature, 2010).

Assays:
Type in all cases: functional
Plasmodium falciparum [1] = test: GSK_TCMDC: Inhibition of Plasmodium falciparum 3D7 in whole red blood cells, using parasite LDH activity as an index of growth. Test compounds present at 2uM
Plasmodium falciparum [2] = test: GSK_TCMDC: Inhibition of Plasmodium falciparum Dd2 in whole red blood cells, using parasite LDH activity as an index of growth. Test compounds present at 2uM
HepG2 = test: GSK_TCMDC: Percent inhibition of human HepG2 cell line. Test compounds present at 10uM.

| Compound | Inhibition (Plasmodium falciparum [1]) [%] | Inhibition (Plasmodium falciparum [2]) [%] | Inhibition (HepG2) [%] |
| --- | --- | --- | --- |
| O=C(Nc1cn(-c2ccc(OCc3cccc(F)c3)c(Cl)c2)c2ncncc12)c1ccncc1 | 100 | 81 | 13 |
| O=C(NCC1CCN(Cc2cccc(C(F)(F)F)c2)C1)c1cc(-c2cccc(Cl)c2)cs1.O=C(O)C(F)(F)F (stereo not drawn) | 93 | 14 | 15 |
| COc1ccc(C2CCN(CCN3CCC(NC(=O)c4ccc(-c5cccc(C(F)(F)F)c5C(F)(F)F)cc4)CC3)CC2)c(OC)c1 | 100 | 61 | 35 |
| CS(=O)(=O)NCCCNCc1ccc(-c2ccc(-c3nc4cc(F)ccc4[nH]3)cc2)cc1.O=C(O)C(F)(F)F | 100 | 97 | 17 |
| CC(C)C1=NC(=O)c2cc([N+](=O)[O-])ccc2CN1 | 98 | 0 | 6 |
| COc1cc(Nc2nccc(N3CCC(NC(=O)Nc4ccc5c(c4)OCO5)C3)n2)cc(OC)c1OC (stereo not drawn) | 96 | 74 | 9 |
| O=C(N[C@@H](CC1CCCCC1)C(=O)NC1CCCCCC1)c1ccc(O)c(-c2ccc(Cl)c(Cl)c2)c1 | 99 | 100 | 0 |
| Cc1ccc(C(=O)Cn2nc(-c3ccc(C)c(S(=O)(=O)N4CCCC4)c3)ccc2=O)cc1 | 94 | 70 | 0 |
| Cl.c1ccc2c(C3CCN(CCCCOc4ccc5c(c4)CCN(C4CCC4)CC5)CC3)c[nH]c2c1 | 100 | 100 | 80 |
| Cl.Oc1cc(Nc2ccnc3ccc(I)cc23)c(F)cc1Cl | 95 | 13 | 20 |
| O=C(/C=C/c1ccc(Cl)c(Cl)c1)NC1CCN(CCCNC(=O)c2cccc(Cl)c2)CC1.O=C(O)C(F)(F)F | 100 | 28 | 36 |
| Cc1cc(N[C@@H](CC(C)C)C(=O)NCc2cccc(F)c2)nc(NCCc2ccccc2)n1.O=C(O)C(F)(F)F | 88 | 33 | 6 |
| CC(C)n1ncc2c(C(=O)N3CCCC4CCCCC43)cc(C3CC3)nc21 (stereo not drawn) | 99 | 92 | 7 |
| Cl.Nc1c2c(nc3ccc(C(=O)Nc4cc(I)c(O)c(I)c4)cc13)CCCC2 | 96 | 64 | 14 |
| CCN(CC)CCCC(C)Nc1c2ccccc2nc2ccc3ccccc3c12.Cl (stereo not drawn) | 100 | 89 | 24 |
| O=C(NCCc1ccccc1)N(Cc1ccc(-c2cccc(CN3CCNCC3)c2)cc1)C1CCN(Cc2ccccc2)CC1.O=C(O)C(F)(F)F | 90 | 29 | 27 |
| Cc1ccc(C2CCN(CCCCNC(=O)c3ccc(NC(=O)c4ccc(Cl)cc4)cc3)CC2)c(OCC(F)(F)F)c1 | 99 | 84 | 32 |
| Cc1cc(N[C@@H](Cc2ccccc2)C(=O)Nc2ccccc2)nc(Nc2ccccc2)n1.O=C(O)C(F)(F)F | 100 | 69 | 8 |
| Cc1cnc(Nc2cccnc2)nc1Nc1ccccc1C(=O)NC(C)C | 85 | 26 | 9 |
| O=C(O)C(F)(F)F.O=c1cc(NCCCNCc2cn(S(=O)(=O)c3ccccc3)c3ccccc23)[nH]c2ccccc12 | 91 | 29 | 17 |
| CC(C)(C)c1ccc(CNC(=O)c2cc(CNC3CCC(N)CC3)ccc2O)cc1 (stereo not drawn) | 94 | 1 | 1 |

| Compound | Inhibition (Plasmodium falciparum [1]) [%] | Inhibition (Plasmodium falciparum [2]) [%] | Inhibition (HepG2) [%] |
| --- | --- | --- | --- |
| COCCCn1c(=N)c(C(=O)NCCc2ccc(OC)cc2)cc2c(=O)n3cccc(C)c3nc21 | 95 | 33 | 18 |
| O=C(CCCCCNC(=O)c1ccc(O)c(-c2ccc(Cl)c(Cl)c2)c1)NCCN1CCOCC1 | 95 | 0 | 0 |
| CN1CCCN(Cc2ccc(-c3cccc(NC(=O)c4ccc(F)cc4)c3)cc2)CC1.O=C(O)C(F)(F)F | 89 | 8 | 29 |
| O=C(NCC1CCN(Cc2ccsc2)C1)c1cc(-c2cccc(C(F)(F)F)c2)cs1.O=C(O)C(F)(F)F (stereo not drawn) | 98 | 15 | 37 |
| Cc1ccc(O)cc1Nc1ccnc2cc(-c3ccncc3)ccc12.Cl | 100 | 84 | 16 |
| O=[N+]([O-])c1ccc(C=NNc2nc(Nc3ccccc3)nc(Nc3ccccc3)n2)o1 | 94 | 61 | 5 |
| N#Cc1cccc(NC(=O)Nc2cccc(-c3cccc(-c4nc5cc(F)ccc5[nH]4)c3)c2)c1 | 100 | 66 | 60 |
| COc1ccc2c(NN=Cc3ccncc3)ccnc2c1 | 95 | 6 | 0 |
| Cc1cc(N2CCCC2)nc(Nc2ccc(NC(=O)C3CCCC3)cc2)n1 | 100 | 81 | 27 |
| CC(C)c1cccc(OCC2CCN(c3ccc(C(=O)Nc4ccccc4)cn3)CC2)c1 | 95 | 90 | 9 |
| CC(C)C[C@H](Nc1ccnc(NCC2CCCCC2)n1)C(=O)NCCOc1ccccc1.O=C(O)C(F)(F)F | 89 | 73 | 37 |
| COC(=O)Cn1c2ccccc2c2c(N)c(C(=O)OC)c(C)nc21 | 93 | 1 | 0 |
| COc1ccc(S(=O)(=O)NC2CCN(c3cc(C)nc(Nc4cccc(C#N)c4)n3)CC2)cc1.O=C(O)C(F)(F)F | 88 | 55 | 9 |
| COc1ccc2nc(N)nc(C)c2c1 | 90 | 1 | 5 |
| O=C(NCc1cccc(F)c1)Nc1cccc(-c2cccc(-c3nc4cc(C(F)(F)F)ccc4[nH]3)c2)c1 | 93 | 32 | 55 |
| O=C(Nc1cc(Cl)ccc1Cl)N[C@H]1CCN(CCCCCNC(=O)C2CC2c2ccc(Cl)c(Cl)c2)C1 (stereo partly drawn) | 97 | 1 | 49 |
| CC(Oc1c(C2CCN(CCCCNC(=O)c3ccc(-c4ccc(C#N)cc4)cc3)CC2)ccc2c1CCCC2)C(N)=O (stereo not drawn) | 100 | 83 | 41 |
| CN1CCN(c2ccc(Nc3ncc([N+](=O)[O-])c(Nc4ccccc4O)n3)cc2)CC1.O=C(O)C(F)(F)F | 100 | 97 | 98 |
| O=C(c1cc(OC(F)(F)F)ccc1O)N1CCN(c2ccccc2)CC1 | 88 | 1 | 0 |
| COc1ccc(Br)cc1/C=C/C(=O)Nc1ccc(C2CCCN(C)C2)cc1.O=CO (stereo not drawn) | 100 | 35 | 18 |
| Cc1ccc(NC(=O)c2ccc3ncccc3c2)cc1OC1CCN(Cc2ccc(F)cc2)C1.O=C(O)C(F)(F)F (stereo not drawn) | 83 | 28 | 11 |

| Compound | Inhibition (Plasmodium falciparum [1]) [%] | Inhibition (Plasmodium falciparum [2]) [%] | Inhibition (HepG2) [%] |
| --- | --- | --- | --- |
| CN/C(=N\O)NCCN(C)C.Cl | 88 | 0 | 0 |
| Fc1ccc2[nH]c(-c3ccc(-c4cccc(CN5CCN(c6ccncc6)CC5)c4)cc3)nc2c1.O=C(O)C(F)(F)F | 100 | 100 | 66 |
| O=C(/C=C/c1ccc(Cl)c(Cl)c1)NCCCCCN1CCC(NC(=O)Nc2ccc(F)c(F)c2)CC1 | 99 | 4 | 24 |
| NCC1CCCN1Cc1ccc(-c2cccc(-c3nc4cc(F)ccc4[nH]3)c2)cc1.O=C(O)C(F)(F)F (stereo not drawn) | 100 | 31 | 38 |
| CC(C)(C)c1nn(-c2ccccc2)c2[nH]c(=O)c(CNCc3ccccc3)cc12 | 90 | 91 | 5 |
| O=c1cc(NCCCNC2CCCc3c2cc(Cl)c(Cl)c3Cl)[nH]c2ccccc12 (stereo not drawn) | 100 | 64 | 6 |
| COc1ccc(C(=O)N2CCC3(CC2)C(=O)N(CC(=O)NCC2CCCCC2)CN3c2ccccc2)c(OC)c1 | 100 | 99 | 6 |
| COc1ccccc1CCNc1nc(C)cc(N[C@@H](Cc2ccccc2)C(=O)Nc2ccccc2)n1.O=C(O)C(F)(F)F | 100 | 86 | 30 |
| O=C(Nc1cccc(N2CCC(NCc3cnn(-c4cccc(F)c4)c3)CC2)c1)c1ccncc1 | 84 | 40 | 50 |
| Cc1cc(N2CCOCC2)nc(Nc2ccc(NC(=O)c3cccc4ccccc34)cc2)n1 | 95 | 11 | 44 |
| O=c1cc(-c2ccc3ccccc3c2)[nH]c2ccccc12 | 81 | 44 | 25 |
| C=Cc1c(C2CCN(CCCCNC(=O)c3ccc(-c4ccc(C#N)cc4)cc3)CC2)ccc2c1CCCC2 | 94 | 75 | 75 |
| Br.CC(=O)Nc1nc(C)c(-c2csc(Nc3ccc(Cl)cc3)n2)s1 | 96 | 93 | 14 |
| C=CC[C@H](C[C@H](O)[C@H](Cc1ccccc1)NC(=O)c1ccc(-c2cccnn2)cc1)C(=O)NC1CCCCC1 | 83 | 0 | 2 |
| NC1=NC(c2ccccc2)(c2ccccc2)C(=O)N1CC1CCC1.O=CO | 96 | 74 | 17 |
| CC(=O)Nc1ccc(CN2CCCN(c3cc(NC(=O)c4cccc(C)c4)ccn3)CC2)cc1.O=C(O)C(F)(F)F | 92 | 10 | 0 |
| C[C@H](Cc1ccc(OCCCCCCOc2ccc(C[C@@H](C)N[C@H](C)c3ccccc3)cc2)cc1)NC[C@H](O)c1cccc(Cl)c1.Cl | 99 | 98 | 99 |
| Oc1ccc(-c2cncc(NCc3ccc(F)c(F)c3)c2)cc1 | 95 | 80 | 0 |
| CCN(CC)/C(=N\C(=N)NCCCCCCNC(=N)/N=C(\Nc1ccc(Cl)cc1)N(CC)CC)Nc1ccc(Cl)cc1 | 97 | 96 | 1 |
